For 40 sequences, sensor-assay potency score (higher = more potent) results are on record in the OligoGym collection.
Further: reference of the scale not given here.

For the first assay, the target named is CYP2E1. The experiment in a line: pooled miR-30 sensor sort-seq; sequence = guide strand. The conditions noted are these: shRNA.
Turning to TACAGCGTGAACACCGGCCCGA, the sensor-assay potency score (higher = more potent) was -0.641.

For the sequence AAGTAGTGTAGAAAGCTGGGAA, the sensor-assay potency score (higher = more potent) turned out to be 0.682.

For the sequence TGTCATACAAAACAGAGTCCAG, the sensor-assay potency score (higher = more potent) is -0.481.

Consider TTGAAATAGTCACTGTACTTGA, for which the sensor-assay potency score (higher = more potent) is -0.183.

For TTGGTTGTCATACAAAACAGAG, the sensor-assay potency score (higher = more potent) was -1.2.

TTTTTTATGACTTTTCTGTGGC: the sensor-assay potency score (higher = more potent) was determined as 0.343.

As for TAGTCACTGTACTTGAACTTTC, the sensor-assay potency score (higher = more potent) was -0.787.

Sequence TAGAAACTTCTCATCATTGTAG displayed a sensor-assay potency score (higher = more potent) of 1.11.

For the sequence TTAAACAAATACATCAGCCTTA, the sensor-assay potency score (higher = more potent) stood at 0.593.

With ATGTAGGGCATCTCTTGCCTAT, the sensor-assay potency score (higher = more potent) is -1.01.

TAAACTTTTCTGGATCAGGAAA: the sensor-assay potency score (higher = more potent) is -1.37.

Turning to ATCATTGTAGTCAAAATGCTTG, the sensor-assay potency score (higher = more potent) is -1.07.

Take TTGATGGTGCTCCTTCACCCTT: the sensor-assay potency score (higher = more potent) was -1.19.

Sequence TTATTAAAAATGATTCCCCTGT showed a sensor-assay potency score (higher = more potent) of 0.074.

For the sequence TATTCTTCAATTCCAACTGGAA, the sensor-assay potency score (higher = more potent) is -0.685.

TAAACAAATACATCAGCCTTAG: the sensor-assay potency score (higher = more potent) was -0.917.

As for TGTCCTTCCAGGTAGGTCCATT, the sensor-assay potency score (higher = more potent) is -0.826.

For the sequence TTCATGGAGCTTCTCTTCGATC, the sensor-assay potency score (higher = more potent) is -1.27.

The target in another assay is CYP4A11. The assay is described as above. To be noted: shRNA.
As for AACACAAGTCGTGCAATGGGGA, the sensor-assay potency score (higher = more potent) was -1.18.

Consider TGTGCAGGTAGAGCTGAACTGC, for which the sensor-assay potency score (higher = more potent) was -1.37.

As to AAAGGGTCAAACACCTCTGGGT, the sensor-assay potency score (higher = more potent) is -0.324.

For the sequence TAGATGGTGTCATTCTGGTGAA, the sensor-assay potency score (higher = more potent) is -0.837.

For the sequence TTTCTGAATCCGTTGTAGCTCC, the sensor-assay potency score (higher = more potent) was -0.368.

For TAGCTCCTGGTCCTGTTGGAGC, the sensor-assay potency score (higher = more potent) was -1.31.

For TTTGAGCAGCCACTGCCTGTGC, the sensor-assay potency score (higher = more potent) was -0.428.

The target in another assay is CYP4A22. The description is as above. The conditions noted are these: shRNA.
Take TTGGGAATGTCTTCACCCGTTC: the sensor-assay potency score (higher = more potent) was -0.893.

Regarding TGGTCGTGTTGGAACTCCTGGA, the sensor-assay potency score (higher = more potent) was -0.8.

Consider TTCTGTAGTTGAGCCTTCCTCA, for which the sensor-assay potency score (higher = more potent) worked out at 0.294.

Consider TATGCAGGTAGAGCTGAGCTGC, for which the sensor-assay potency score (higher = more potent) is -1.03.

TTGTCTGACAAGATGCTCCCAT: the sensor-assay potency score (higher = more potent) stood at 0.46.

As for TAGCTCCTGGTCGTGTTGGAAC, the sensor-assay potency score (higher = more potent) is -1.63.

In the case of AACACAAGTCGTGCCATGGGGA, the sensor-assay potency score (higher = more potent) is -0.895.

Turning to TGTCTGACAAGATGCTCCCATT, the sensor-assay potency score (higher = more potent) is -1.67.

In the case of AATAAGGACAGGCACTTGGGAA, the sensor-assay potency score (higher = more potent) is -1.26.

Take TGAGCTCTCTTCCAATGCCTGG: the sensor-assay potency score (higher = more potent) is -1.4.

For TCAGTTGGATCACTTGGTCTGT, the sensor-assay potency score (higher = more potent) is -0.279.

As to TCCTTGTCTGACAAGATGCTCC, the sensor-assay potency score (higher = more potent) is -1.35.

For TTTCAACACAAGTCGTGCCATG, the sensor-assay potency score (higher = more potent) was -0.809.

As for ATTTCAACACAAGTCGTGCCAT, the sensor-assay potency score (higher = more potent) is -0.11.

As for TTCCTGAATCCGTTGTAGCTCC, the sensor-assay potency score (higher = more potent) was -0.657.
